# S1P4 agonist = S1P4 receptor agonists, primary screen, cell-based; 0.35% of 220,000 active; AID 1509, 2009; S1P4-expressing cell line, agonist reporter assay; activation, % at 4.98 µM; Sphingosine 1-phosphate receptor 4 (Homo sapiens), O95977; in the data active means activation above about 11%;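 further: 0% = DMSO vehicle and 100% = reference agonist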
# Target sequence (O95977 whole entry, looked up): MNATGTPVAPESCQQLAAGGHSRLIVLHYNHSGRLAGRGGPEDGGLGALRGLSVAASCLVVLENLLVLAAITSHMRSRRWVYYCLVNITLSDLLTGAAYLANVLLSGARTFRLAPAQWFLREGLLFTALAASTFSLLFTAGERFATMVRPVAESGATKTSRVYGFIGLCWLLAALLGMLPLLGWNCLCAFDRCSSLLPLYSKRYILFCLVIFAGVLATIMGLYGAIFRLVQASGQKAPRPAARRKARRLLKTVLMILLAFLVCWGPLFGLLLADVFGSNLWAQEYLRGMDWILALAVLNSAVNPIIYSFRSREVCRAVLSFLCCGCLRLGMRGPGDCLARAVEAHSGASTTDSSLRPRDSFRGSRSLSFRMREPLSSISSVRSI
# DTT redox prof = compounds producing H2O2 with reducing agent – biochemical, NIH compound library profiling, artefact control for MLSCN library redox annotation, primary screen; activation, % at 10 µM; 0.03% of 200,000 active; DTT-dependent redox cycling H2O2, phenol red/HRP absorbance; 100% = 100 µM peroxide control, 0% = buffer; AID 878, 2007;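 active means activation of at least 50% relative to the plate's high and low controls in the primary single-dose screen; inactive means activation below 50%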;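 further: compound incubated with DTT at 0.8 mM final as the reducing agent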
# p97 inhibitor = inhibitors of human p97 ATPase, primary screen, biochemical; Transitional endoplasmic reticulum ATPase (Homo sapiens), P55072; recombinant p97 ATPase, Kinase-Glo ATP luminescence, 3 h; inhibition, % at 8 µM; 0.42% of 220,000 active; AID 1481, 2009; in the data active means inhibition above about 15%;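 further: 0% = DMSO vehicle and 100% = wells lacking enzyme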
# SUMO HTRF inh = inhibitors of in vitro SUMOylation cascade, primary screen, biochemical, HTRF, uHTS | SUMO-conjugating enzyme UBC9 (Homo sapiens), P63279 | HTRF SUMOylation assay, SAE1/SAE2 + UBC9 | inhibition, % at 35 µM | 0.36% of 290,000 active | AID 2006, 2009; in the data active means inhibition above about 50%, passing the limit was not always enough
# Target sequence (P63279 whole entry, looked up): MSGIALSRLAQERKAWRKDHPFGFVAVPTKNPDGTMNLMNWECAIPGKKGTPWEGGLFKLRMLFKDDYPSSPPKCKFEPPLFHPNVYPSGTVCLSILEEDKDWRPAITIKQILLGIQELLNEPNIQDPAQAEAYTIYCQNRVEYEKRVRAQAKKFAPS
# S1P3 antagonist = S1P3 receptor antagonists, primary screen, cell-based | CHO S1P3 NFAT-BLA reporter, FRET fluorescence, antagonist mode | inhibition, % at 4.98 µM | 0.27% of 170,000 active;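 active means inhibition above the plate cutoff, the mean inhibition of test wells on that plate plus 3 SD, cut at about 28% in these data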;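 further: cells challenged with S1P at its EC80 of 0.8 µM; blue over green emission ratio from cleaved BLA substrate after 4 h stimulation; 0% = S1P-stimulated wells and 100% = unstimulated DMSO-only wells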
# S1P4 antag = S1P4 receptor antagonists, primary screen, cell-based; inhibition, % at 4.98 µM; S1P4-expressing cells, antagonist mode, reporter read-out; 0.26% of 220,000 active; in the data active means inhibition above about 29%;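 further: 0% = wells stimulated with agonist and 100% = vehicle wells without agonist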
# * hit, by the source's call; · = no result given. A selection: hits, their analogues and other compounds. The true share with any hit is near 1.1%.
SMILES,S1P4 agonist,DTT redox prof,p97 inhibitor,SUMO HTRF inh,S1P3 antagonist,S1P4 antag
Cc1ccc(COC(=O)NCc2cccnc2)cc1,·,·,·,3.9,·,·
Cc1onc(-c2c(F)cccc2Cl)c1C(=O)N=C(N)N1CCCC1,0.8,·,7.5,5.4,-12.9,1.7
Cc1ccc(C)n1-n1c(C)nc2sc(-c3ccccc3)cc2c1=O,-2.8,-3.9,1.1,-6.2,54.8*,7.6
COc1ccc2[nH]c(=O)c3c(c2c1)OC(C)(C)C=C3,4.5,-3.5,-4.0,2.8,66.9*,-0.3
CC(C)=NOCC(=O)Nn1c(COc2c(C)cccc2C)nc2ccccc2c1=O,·,·,·,14.4,·,·
O=c1[nH]nc(-c2ccccc2)c2ccccc12,1.9,·,1.1,-0.3,9.8,14.0
Cn1c2ccccc2c2cnn(CC(=O)Nc3ccc(Cl)cc3)c(=O)c21,-0.3,·,4.5,51.9*,4.3,-5.8
Nc1nnc(CCS(=O)(=O)c2cc(Cl)ccc2Cl)s1,0.6,-0.5,-4.5,14.9,76.7*,-16.4
COc1ccc(CCNC(=S)NC(=O)c2cccc([N+](=O)[O-])c2)cc1OC,·,·,·,2.8,·,·
COc1ccc2[nH]cc(CCNC(=O)Cc3ccc(F)cc3)c2c1,·,·,·,-3.8,·,·
COc1cc(NC(=O)CSc2nnc(NC(C)C)s2)cc(OC)c1OC,1.1,-0.8,-2.0,9.9,-5.4,-28.5
O=C1NC(c2ccc(Br)cc2)=N/C1=C/c1ccco1,-0.8,0.3,1.9,50.6*,4.5,-9.1
COCCn1c(N)c(C#N)c2nc3ccccc3nc21,5.3,-0.6,-5.8,80.8*,·,1.0
CCC(C)(C)NC(=O)c1ccc2c(c1)N(CC(=O)OC)C(=O)C(C)(C)O2,0.2,0.3,-0.1,29.2,-3.7,-18.3
COCCNC(=O)c1c(N)n(CCCn2ccnc2)c2nc3ccccc3nc12,3.8,1.4,5.7,87.4*,-3.7,-4.8
Cc1ccccc1C1NC(=S)NC2=C1C(=O)CCC2 (configuration not stated),0.4,-0.6,2.5,21.1,-1.2,-12.0
OC1(c2ccc(Cl)cc2)CN(c2ccccc2)C2=[N+]1CCS2 (configuration not stated),1.0,-0.9,-1.3,8.2,9.5,-12.4
COc1cccc2c1NC(C(=O)O)C1CC=CC21 (configuration not stated),-1.2,1.9,6.8,95.2*,8.3,0.1
O=C(NC(Nc1nc2ccc([N+](=O)[O-])cc2s1)(C(F)(F)F)C(F)(F)F)c1cccnc1,0.6,0.0,2.5,5.9,3.0,16.7
CCOC(=O)c1ccc(N2CCN(C(C)=O)CC2)c(NC(=O)c2cccnc2)c1,1.3,-0.2,-0.4,6.1,-6.3,-5.0
COc1ccc2[nH]c(C(=O)NCc3ccccc3)c(C)c2c1,·,·,·,18.7,·,·
C=CCn1c(N)c(C(=O)OC(C)CC)c2nc3ccccc3nc21 (configuration not stated),0.1,-7.3,-1.0,38.6,36.8,4.1
COC(=O)NCC(c1cccnc1)N1CCN(c2ccccc2F)CC1 (configuration not stated),0.6,0.1,5.1,-19.3,102.0*,-10.1
CCCCc1nnc(NC(=O)CN2C(=O)NC3(CCCCC3)C2=O)s1,·,·,·,16.3,·,·
CCOc1ccc(C2=CS/C(=C(\C#N)c3nnc4n3CCCCC4)N2CC)cc1,15.1*,0.1,-9.1,-12.4,·,-5.3
SMILES,S1P4 agonist,DTT redox prof,p97 inhibitor,SUMO HTRF inh,S1P3 antagonist,S1P4 antag
Cc1nc2ccc(NC(=O)c3ccc(Cl)c(S(=O)(=O)N(C)c4ccccc4)c3)cc2s1,1.3,0.4,-0.4,-9.6,10.7,-13.7
CCOC(=O)NNc1ccc2nonc2c1[N+](=O)[O-],-1.6,·,20.9*,77.2*,-3.1,14.0
C#CCOCCOCCOCCNc1nc(N2CCN(C(=O)[C@H](Cc3cc4ccccc4[nH]3)n3cc([C@@H](N)Cc4ccc(O)cc4)nn3)CC2)nc(N2CCN(C(=O)[C@H](Cc3cc4ccccc4[nH]3)n3cc([C@@H](N)CC(C)C)nn3)CC2)n1,·,·,·,-44.3,·,·
COc1cc(/C=C2\SC(=O)N(c3cccc(Cl)c3)C2=O)cc([N+](=O)[O-])c1O,-0.7,-0.8,-4.7,82.0*,16.5,-0.6
CC(C(=O)Nc1cc([N+](=O)[O-])ccc1Cl)N1CCN(c2ccc(O)cc2)CC1 (configuration not stated),0.1,-0.4,-1.6,-5.6,4.8,-5.1
COc1cc(-c2nc(-c3ccc(Br)o3)no2)cc(OC)c1OC,-0.7,-1.0,19.0*,18.3,6.9,0.2
COc1ccc(OC)c(Nc2nc(NCc3ccco3)nc(N)c2[N+](=O)[O-])c1,-1.2,·,9.6,14.2,-13.9,0.1
O=c1oc2cc(O)c(Cl)cc2c2ccccc12,1.7,0.4,4.2,9.7,-0.2,-3.6
CC1CCN(Cc2c(C(=O)N/N=C/c3cc(Cl)ccc3O)nnn2-c2nonc2N)CC1,·,·,·,81.8*,·,·
COc1ccc(/C=N/n2c(-c3ccc(C)cc3)n[nH]c2=S)cc1OC,-0.7,·,-2.5,1.9,0.6,-6.7
CC(=O)OCCn1c2nc(=O)[nH]c(=O)c-2nc2cc(C)c(C)cc21,-0.6,·,-6.6,59.9*,-6.9,25.8
CCOc1cc(C)c(C(C)C)cc1S(=O)(=O)NCc1ccccn1,-1.3,1.1,-3.7,-8.3,118.3*,-1.8
Cc1ccc2c(c1)C1C=CCC1C(C(=O)O)N2 (configuration not stated),0.3,2.4,9.1,60.0*,-36.6,3.7
NC(=O)CSc1nc2scc(-c3ccco3)c2c(=O)n1-c1ccccc1,-1.2,-0.3,14.6*,26.1,-4.5,-12.4
Cc1cc2c([nH]c3ccccc32)c2c1OC(C)(C)C=C2,·,·,·,-17.0,·,·
Cc1ccc(CSc2[nH]c(=O)ncc2C)cc1,·,·,·,8.2,·,·
C=CCNC(=S)Nc1ccc(OC)c(S(=O)(=O)N2CCOCC2)c1,-1.4,-0.3,-0.9,3.1,-13.8,-7.2
O=C(Nc1ccc(-c2nc3ccccc3[nH]2)cc1)c1cccc(N2C(=O)CCC2=O)c1,2.8,0.0,5.0,64.8*,2.8,-23.9
COCCN1C(=O)Cc2c1nc(N)c1c(N)nc(N3CCN(c4ccc(F)cc4)CC3)c(C#N)c21,1.6,-0.5,11.8,92.9*,-20.4,-24.4
CC1CCc2c(sc3ncn(Cc4ccc(C(=O)O)cc4)c(=O)c23)C1 (configuration not stated),-1.9,-1.2,14.6*,13.6,-19.8,8.3
Cc1ccccc1NC(=O)CSc1nc2c(c(-c3ccco3)c1C#N)CCCC2,1.8,0.5,1.5,9.1,78.7*,-1.1
C=CCOc1ccc(CNc2ccc3[nH]c(=O)[nH]c3c2)cc1,-2.0,-0.6,3.8,8.8,-9.9,-5.8
